# Assay results from PubChem BioAssay (NCATS).
# Inconclusive results are not listed. Entries that show only a call come without a potency. The source made the active and inactive calls. The call rests on the fitted dose curve; in most records, active means well fitted curve in the direction sought with a large enough effect; inconclusive means small, poorly fitted or top-dose-only effect, or another doubt; inactive means no such curve, though single readings can be large; an effect the other way counts as inactive or inconclusive.
# Molecular target: DNA repair nuclease/redox regulator APEX1 (Homo sapiens) (UniProt P27695)
# Sequence (P27695 whole entry, looked up): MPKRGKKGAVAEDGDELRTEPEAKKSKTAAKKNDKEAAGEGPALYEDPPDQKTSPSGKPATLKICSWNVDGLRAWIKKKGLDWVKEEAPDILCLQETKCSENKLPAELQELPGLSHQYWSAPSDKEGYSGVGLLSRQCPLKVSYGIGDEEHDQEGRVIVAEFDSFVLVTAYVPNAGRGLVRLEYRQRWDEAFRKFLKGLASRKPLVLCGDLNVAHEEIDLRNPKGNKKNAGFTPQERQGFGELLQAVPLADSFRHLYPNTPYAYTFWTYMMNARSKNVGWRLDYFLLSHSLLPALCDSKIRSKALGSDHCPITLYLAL
# Assay: qHTS Validation Assay for Inhibitors of the Human Apurinic/apyrimidinic Endonuclease 1 (APE1) (AID 1705;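 further: TAMRA fluorescence gain over two minutes as APE1 cuts a quenched THF abasic duplex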)
# Conditions: purified APE1 endonuclease activity, fluorescence, titration; series mostly up to 57.1 µM
# Summary of the method: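 qHTS, 1536-well. APE1 + cpd 15 min RT → 50 nM TAMRA/BHQ-2 THF-abasic dsDNA substrate → kinetic fluorescence, 3 reads/60 s; delta(read3−read1) = reaction progress. No-enzyme buffer = negative control.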
row,SMILES,Potency
1,CCCCNC(=O)NS(=O)(=O)c1ccc(C)cc1,inactive
2,CN(C(=O)CCCOc1ccc2[nH]c(=O)ccc2c1)C1CCCCC1,inactive
3,O=C1NCN(c2ccccc2)C12CCN(CCCC(c1ccc(F)cc1)c1ccc(F)cc1)CC2,inactive
4,NC(Cc1ccc(Cl)cc1)C(=O)O (configuration not stated),inactive
5,COCCOC(=O)C1=C(C)NC(C)=C(C(=O)OC(C)C)C1c1cccc([N+](=O)[O-])c1 (configuration not stated),inactive
6,CCN(Cc1ccncc1)C(=O)C(CO)c1ccccc1 (configuration not stated),inactive
7,Fc1ccc(C(c2ccc(F)cc2)N2CCN(C/C=C/c3ccccc3)CC2)cc1,inactive
8,Cc1scc2c1N(C(=O)CN1CCN(C)CC1)c1ccccc1NC2=O,inactive
9,COc1cc(Cc2cnc(N)nc2N)cc(OC)c1OC,inactive
10,CC(=O)Oc1cc(C(C)C)c(OCCN(C)C)cc1C,inactive
11,CO[C@@]1(NC(=O)CSCC#N)C(=O)N2C(C(=O)O)=C(CSc3nnnn3C)CS[C@@H]21,inactive
12,CC(=O)OCC1=C(C(=O)O)N2C(=O)[C@@H](NC(=O)Cc3cccs3)[C@H]2SC1,inactive
13,CCn1ccnc1CC1COc2ccccc2O1 (configuration not stated),inactive
14,CN(C)C(=O)Oc1ccc[n+](C)c1,inactive
15,Cc1nnc(SCC2=C(C(=O)O)N3C(=O)[C@@H](NC(=O)Cn4cnnn4)[C@H]3SC2)s1,inactive
16,CN(C)CC[C@@H](c1ccc(Br)cc1)c1ccccn1,inactive
17,C[C@H](CS)C(=O)N1CCC[C@H]1C(=O)O,inactive
18,CCOC(=O)C1=C(C)NC(C)=C(C(=O)OC)C1c1cccc(Cl)c1Cl (configuration not stated),inactive

row,SMILES,Potency
1,Cc1ccc(S(=O)(=O)NC(=O)NN2CCCCCC2)cc1,inactive
2,CNCCC(Oc1ccccc1OC)c1ccccc1 (configuration not stated),inactive
3,CC(C(=O)O)c1ccc(CC2CCCC2=O)cc1 (configuration not stated),inactive
4,OC(CCN1CCCCC1)(c1ccccc1)C1CCCCC1 (configuration not stated),inactive
5,c1ccc2c(c1)CCCC2C1=NCCN1 (configuration not stated),inactive
6,OCCN1CCN(CC/C=C2/c3ccccc3Sc3ccc(C(F)(F)F)cc32)CC1,inactive
7,Nc1c2c(nc3ccccc13)CCCC2O (configuration not stated),inactive
8,NC(N)=N/N=C/c1c(Cl)cccc1Cl,inactive
9,CCNC(=O)N1CCN(CCCC(c2ccc(F)cc2)c2ccc(F)cc2)CC1,inactive
10,CCN(CC)CC(=O)Nc1c(C)cccc1C,inactive
11,COc1ccc([C@@H]2Sc3ccccc3N(CCN(C)C)C(=O)[C@@H]2OC(C)=O)cc1,inactive
12,Cc1cc(C)c(/C=C2\C(=O)Nc3ccccc32)[nH]1,inactive
13,C(=C\c1ccccc1)/CN1CCN(C(c2ccccc2)c2ccccc2)CC1,inactive
14,C[C@]12CCC(=O)C=C1CC[C@@H]1[C@@H]2CC[C@@]2(C)[C@H]1CC[C@]2(O)C(=O)CO,inactive
15,Cc1nc2c([nH]1)c(=O)n(C)c(=O)n2Cc1ccco1,inactive
16,CN(C)CCN(Cc1cccs1)c1ccccn1,inactive
17,COCCc1ccc(OCC(O)CNC(C)C)cc1 (configuration not stated),inactive
18,c1cc(CN2CCCCC2)cc(OCCCNc2nc3ccccc3s2)c1,inactive

# Tested on: not listed separately
# Assay: Counterscreen for APE1 Inhibitors: Fluorescent Dye Displacement Validation Assay (AID 1707)
# Conditions: fluorescent dye displacement from DNA; series mostly up to 57.1 µM
# Summary of the method: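 Thiazole Orange (250 nM) bound to 50 nM TAMRA-labelled dsDNA with tetrahydrofuran abasic site; displacement by DNA-binding compounds lowers fluorescence. Buffer 50 mM Tris-HCl pH 7.5, 50 mM NaCl, 2 mM MgCl2, 0.01% Tween-20; endpoint read at 480/540 nm.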
row,SMILES,outcome
1,CCCCNC(=O)NS(=O)(=O)c1ccc(C)cc1,inactive
2,CN(C(=O)CCCOc1ccc2[nH]c(=O)ccc2c1)C1CCCCC1,inactive
3,O=C1NCN(c2ccccc2)C12CCN(CCCC(c1ccc(F)cc1)c1ccc(F)cc1)CC2,inactive
4,NC(Cc1ccc(Cl)cc1)C(=O)O (configuration not stated),inactive
5,COCCOC(=O)C1=C(C)NC(C)=C(C(=O)OC(C)C)C1c1cccc([N+](=O)[O-])c1 (configuration not stated),inactive
6,CCN(Cc1ccncc1)C(=O)C(CO)c1ccccc1 (configuration not stated),inactive
7,Fc1ccc(C(c2ccc(F)cc2)N2CCN(C/C=C/c3ccccc3)CC2)cc1,inactive
8,Cc1scc2c1N(C(=O)CN1CCN(C)CC1)c1ccccc1NC2=O,inactive
9,COc1cc(Cc2cnc(N)nc2N)cc(OC)c1OC,inactive
10,CC(=O)Oc1cc(C(C)C)c(OCCN(C)C)cc1C,inactive
11,CO[C@@]1(NC(=O)CSCC#N)C(=O)N2C(C(=O)O)=C(CSc3nnnn3C)CS[C@@H]21,inactive
12,CC(=O)OCC1=C(C(=O)O)N2C(=O)[C@@H](NC(=O)Cc3cccs3)[C@H]2SC1,inactive
13,CCn1ccnc1CC1COc2ccccc2O1 (configuration not stated),inactive
14,CN(C)C(=O)Oc1ccc[n+](C)c1,inactive
15,Cc1nnc(SCC2=C(C(=O)O)N3C(=O)[C@@H](NC(=O)Cn4cnnn4)[C@H]3SC2)s1,inactive
16,CN(C)CC[C@@H](c1ccc(Br)cc1)c1ccccn1,inactive
17,C[C@H](CS)C(=O)N1CCC[C@H]1C(=O)O,inactive
18,CCOC(=O)C1=C(C)NC(C)=C(C(=O)OC)C1c1cccc(Cl)c1Cl (configuration not stated),inactive

row,SMILES,outcome
1,Cc1ccc(S(=O)(=O)NC(=O)NN2CCCCCC2)cc1,inactive
2,CNCCC(Oc1ccccc1OC)c1ccccc1 (configuration not stated),inactive
3,CC(C(=O)O)c1ccc(CC2CCCC2=O)cc1 (configuration not stated),inactive
4,OC(CCN1CCCCC1)(c1ccccc1)C1CCCCC1 (configuration not stated),inactive
5,c1ccc2c(c1)CCCC2C1=NCCN1 (configuration not stated),inactive
6,OCCN1CCN(CC/C=C2/c3ccccc3Sc3ccc(C(F)(F)F)cc32)CC1,inactive
7,Nc1c2c(nc3ccccc13)CCCC2O (configuration not stated),inactive
8,NC(N)=N/N=C/c1c(Cl)cccc1Cl,inactive
9,CCNC(=O)N1CCN(CCCC(c2ccc(F)cc2)c2ccc(F)cc2)CC1,inactive
10,CCN(CC)CC(=O)Nc1c(C)cccc1C,inactive
11,COc1ccc([C@@H]2Sc3ccccc3N(CCN(C)C)C(=O)[C@@H]2OC(C)=O)cc1,inactive
12,Cc1cc(C)c(/C=C2\C(=O)Nc3ccccc32)[nH]1,inactive
13,C(=C\c1ccccc1)/CN1CCN(C(c2ccccc2)c2ccccc2)CC1,inactive
14,C[C@]12CCC(=O)C=C1CC[C@@H]1[C@@H]2CC[C@@]2(C)[C@H]1CC[C@]2(O)C(=O)CO,inactive
15,Cc1nc2c([nH]1)c(=O)n(C)c(=O)n2Cc1ccco1,inactive
16,CN(C)CCN(Cc1cccs1)c1ccccn1,inactive
17,COCCc1ccc(OCC(O)CNC(C)C)cc1 (configuration not stated),inactive
18,c1cc(CN2CCCCC2)cc(OCCCNc2nc3ccccc3s2)c1,inactive
